Rows were chosen to be rich in hits. Some 2.4% of all compounds tested hit in one or more screens of this group.
D2 PAM-1 = positively modulates the human D2 dopamine receptor allosterically | P14416 | HEK293 T-REx D2, calcium flux, EC20 dopamine potentiation | potentiation, % at 10 µM | actives 0.34% (n = 340,000) | AID 485347;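 active = potentiation over 3 SD above the plate norm, cut at about 30% in these data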; note: 0% is about no effect
Target sequence (P14416 whole entry, looked up): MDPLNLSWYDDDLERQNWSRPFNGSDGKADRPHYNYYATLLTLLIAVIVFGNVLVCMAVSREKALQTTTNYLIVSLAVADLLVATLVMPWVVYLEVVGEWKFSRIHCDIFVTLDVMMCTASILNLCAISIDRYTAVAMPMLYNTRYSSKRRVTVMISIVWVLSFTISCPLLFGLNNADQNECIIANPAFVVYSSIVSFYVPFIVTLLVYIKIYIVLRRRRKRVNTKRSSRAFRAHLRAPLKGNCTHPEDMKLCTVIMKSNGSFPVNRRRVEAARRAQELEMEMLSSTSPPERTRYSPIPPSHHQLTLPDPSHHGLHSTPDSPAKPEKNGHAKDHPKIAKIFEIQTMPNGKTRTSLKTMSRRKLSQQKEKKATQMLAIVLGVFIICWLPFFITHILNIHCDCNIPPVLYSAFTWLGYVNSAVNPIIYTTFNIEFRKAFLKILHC
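Potentiation of an EC20 dopamine calcium response is measured in a force-coupled, tetracycline-inducible Hek293 Trex D2 line. Compound-only kinetic reads over 180 s flag agonists before dopamine addition.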
D2 ag-1 = activates the human D2 dopamine receptor; P14416; HEK293 T-REx D2 cells, calcium flux agonist mode; activation, % at 2 µM; actives 0.53% (n = 340,000);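 active = activation over 3 SD above normal in the single-dose calcium agonist read, cut at about 30% in these data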; note: 0% is about no effect
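Tetracycline-induced HEK293 Trex cells with D2 receptor force-coupled to calcium signaling, plated overnight at 30 C and loaded with no-wash calcium dye. Calcium flux read kinetically for 180 s after compound addition; responses flag agonists.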
D2 antagonist = antagonists of human D2 dopamine receptor. inhibition, % at 10 µM. actives 2% (n = 340,000). P14416. HEK293 TREx D2 cells, calcium flux, dopamine EC80; in the data active = inhibition above about 30%; inactive = below that, where a call was filed; note: 0% is about no effect
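Antagonism is scored as inhibition of an EC80 dopamine-evoked calcium signal in a force-coupled, tetracycline-inducible HEK293 T-REx D2 line, with compound present 180 s before agonist.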
D2 ag-2 = activates the human D2 dopamine receptor; DiscoveRx PathHunter D2 beta-arrestin, luminescence, 90 min; 100% = 57 uM dopamine signal; activation, % (no concentration beside the values); actives 0.084% (n = 360,000); in the data active = activation above about 40%
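DiscoveRx PathHunter D2 beta-arrestin cells (2,100/well) attached overnight, then compound-stimulated 90 min at 37 C in HBSS/10 mM HEPES/0.1% Tween-20 buffer; beta-galactosidase complementation read by luminescence after 1 h at ambient temperature. Dopamine 57 uM final (EC100) as control.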
D2 PAM-2 = potentiates the human D2 dopamine receptor allosterically; DiscoveRx D2 beta-arrestin cells, luminescence, 90 min; 100% = 57 uM dopamine signal; P14416; potentiation, % (test concentration not listed); actives 0.23% (n = 360,000); in the data active = potentiation above about 50%
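PathHunter D2 cells, attached overnight at 37 deg C, received compound in DMSO plus dopamine at EC20 (50 nM final) for 90 min at 37 deg C. Beta-arrestin recruitment was read as luminescence after 1 h with detection reagent at ambient temperature.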
Numbers without * were called inactive.

Cc1cc(N)nc(SCC(=O)N2C(C)CCCC2C)n1 (centres undefined) was read as D2 PAM-1 33.9*, D2 ag-1 1.0, D2 antagonist -23.2, D2 ag-2 0.5 and D2 PAM-2 -3.5.
`COc1ccc(NC(=O)CCCc2nnc3n(C(C)C)c(=O)c4sccc4n23)cc1Cl` gave D2 PAM-1 -5.4 and D2 ag-1 -0.2.
N#CC1=C(N)C(C#N)(C#N)[C@H](c2ccoc2)[C@H]2CN(Cc3ccccc3)CC=C12 was read as D2 PAM-1 3.5, D2 ag-1 31.1*, D2 antagonist 0.7, D2 ag-2 1.0 and D2 PAM-2 -17.1.
`CN1C(=O)/C(=C\c2ccc(N(C)C)cc2)OC1=S` gave D2 PAM-1 -19.7, D2 ag-1 86.3*, D2 antagonist 47.5*, D2 ag-2 -0.7 and D2 PAM-2 -3.9.
Screening CCN(CC)c1ncnc2c1ncn2[C@H]1CN(Cc2ccc(OC)cc2)C[C@@H](CO)O1 returned D2 ag-2 -6.3 and D2 PAM-2 -6.3.
COc1ccc(Br)cc1/C=N/NC(=O)C[n+]1ccccc1 was read as D2 PAM-1 -19.9, D2 ag-1 0.8, D2 antagonist 40.0*, D2 ag-2 -5.8 and D2 PAM-2 -7.8.
For O=C(NC1CC(=O)N(c2ccc(F)cc2)C1)c1ccc2c(c1)OCO2 (centres undefined) the results were D2 PAM-1 -10.3 and D2 ag-1 0.6.
O=C(COc1ccc(/C=N/NC(=O)c2ccncc2)cc1)Nc1ccc([N+](=O)[O-])cc1 was read as D2 ag-1 -3.0, D2 antagonist 42.4*, D2 ag-2 -2.0 and D2 PAM-2 -3.1.
Screening CCN1C(=O)c2ccccc2Sc2ccc(C(=O)NCCCN(CC(C)C)CC(C)C)cc21 returned D2 PAM-1 -10.9, D2 ag-1 1.1, D2 antagonist 42.3*, D2 ag-2 -2.2 and D2 PAM-2 -11.2.
Cc1nnc(Sc2nc3c(c(=O)[nH]c(=O)n3C)n2CCc2ccccc2)s1 was read as D2 PAM-1 2.1, D2 ag-1 -1.2, D2 antagonist 50.5*, D2 ag-2 5.2 and D2 PAM-2 -1.4.
COCCCNC(=O)c1ccc2sc([C@@H]3O[C@H](CO)[C@H](O)[C@H](O)[C@H]3O)nc2c1 was read as D2 ag-2 -5.6 and D2 PAM-2 -5.2.
C=CCN1C(=O)N/C(=C/c2ccc(C)o2)C1=O was read as D2 PAM-1 -14.8, D2 ag-1 39.2*, D2 antagonist -3.1, D2 ag-2 -11.1 and D2 PAM-2 -20.8.
For COc1ccccc1N1CCN(C2CCCN(Cc3ccccc3OCCO)C2)CC1 (centres undefined) the results were D2 PAM-1 -12.7, D2 ag-1 0.0, D2 antagonist -3.5, D2 ag-2 5.8 and D2 PAM-2 -19.3.
Screening O=S1(=O)CC(O)C(NCCO)C1 (centres undefined) returned D2 PAM-1 -1.8, D2 ag-1 1.0, D2 antagonist -47.8, D2 ag-2 0.7 and D2 PAM-2 -1.7.
Screening COc1cc(CCNC2=CC(=O)c3ncccc3C2=O)ccc1O returned D2 ag-2 inconclusive and D2 PAM-2 20.5.
`COc1ccccc1CCC(=O)N1CCN(S(=O)(=O)c2cc(C(F)(F)F)ccc2Cl)CC1` gave D2 PAM-1 2.4, D2 ag-1 0.4, D2 antagonist -18.0, D2 ag-2 1.0 and D2 PAM-2 1.5.
For COc1ccc(CCNS(=O)(=O)c2ccc(C3CNC(=O)C3)cc2)cc1OC (centres undefined) the results were D2 ag-2 0.1 and D2 PAM-2 2.7.
Screening CC(=O)c1cccc(NC(=O)c2ccc3c(c2)CCCC3)c1 returned D2 PAM-1 -30.2, D2 ag-1 0.3, D2 antagonist 32.9*, D2 ag-2 -3.9 and D2 PAM-2 -50.1.
CCc1ccc(C(=O)NNC(=O)Cn2c(=O)cnc3ccccc32)cc1 was read as D2 PAM-1 5.6, D2 ag-1 0.0, D2 antagonist -11.8, D2 ag-2 -2.8 and D2 PAM-2 -3.2.
For COc1cc(OC)cc(C(=O)NCc2cccnc2)c1 the results were D2 PAM-1 30.5*, D2 ag-1 0.9, D2 antagonist -7.4, D2 ag-2 0.0 and D2 PAM-2 -39.5.

Screening data as filed in PubChem.
